Results filed as inconclusive are left out. Activity calls are given as the source filed them. Unless noted, calls follow the shape of the dose curve; as a rule, active = well fitted curve in the direction sought with a large enough effect; inconclusive = small, poorly fitted or top-dose-only effect, or another doubt; inactive = no such curve, though single readings can be large; an effect the other way counts as inactive or inconclusive.
Legend:
[1] = target: Cellular tumor antigen p53 (Homo sapiens) (UniProt P04637); assay: Primary qHTS for small molecule compounds that upregulate eGFP-tagged delta133p53alpha (in N-terminal) cells. (AID 2060322); settings: NCI-H358 eGFP-delta133p53alpha fluorescence, 24 h; activation: stronger effect = higher value; also: nearly all actives have a fitted effect of over 75% in size; also: potency is read from the fitted curve at half-maximal effect;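 as to activation: series mostly up to about 56 µM; 0% = DMSO vehicle and 100% = reference activator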
Sequence of Cellular tumor antigen p53 (Homo sapiens) (P04637 whole entry, looked up): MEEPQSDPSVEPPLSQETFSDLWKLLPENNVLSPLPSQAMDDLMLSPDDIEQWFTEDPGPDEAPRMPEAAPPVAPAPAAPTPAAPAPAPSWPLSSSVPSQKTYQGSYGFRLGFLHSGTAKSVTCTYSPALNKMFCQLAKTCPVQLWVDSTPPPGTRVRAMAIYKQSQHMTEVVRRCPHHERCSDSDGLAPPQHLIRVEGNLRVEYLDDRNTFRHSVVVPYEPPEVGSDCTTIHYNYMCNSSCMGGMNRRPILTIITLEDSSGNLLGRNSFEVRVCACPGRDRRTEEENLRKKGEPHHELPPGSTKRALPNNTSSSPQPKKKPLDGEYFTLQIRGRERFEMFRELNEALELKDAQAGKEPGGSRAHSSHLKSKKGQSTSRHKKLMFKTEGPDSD
Procedure, shortened: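 NCI-H358 cells pre-induced 24 h with 10 ng/ml doxycycline to express N-terminal eGFP-delta133p53alpha, then dosed 24 h at 37C without doxycycline; fixed, Hoechst-stained, GFP intensity by laser scanning cytometry, normalized to DMSO (0%) and 57.5 uM 5-azacytidine (100%).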

[2] = target: Aldehyde dehydrogenase, mitochondrial (Homo sapiens) (UniProt P05091); assay: qHTS for Inhibitors of the Aldehyde Dehydrogenase Family (ALDH2) Confirmatory screens (AID 2061303; active = well fitted inhibition curve with a large enough effect; title and protocol of this record describe different tests; also: nearly all actives have a fitted effect of over 45% in size; also: potency is read from the fitted curve at half-maximal effect)
[3] = qHTS for Inhibitors of the Aldehyde Dehydrogenase Family (ALDH1A2, ALDH1A3, ALDH2, ALDH3A1) (AID 2061307); also: nearly all actives have a fitted effect of over 50% in size; as to Potency: test system not described further here; potency is read from the fitted curve at half-maximal effect
[4] = target: Aldehyde dehydrogenase, mitochondrial (Homo sapiens) (UniProt P05091); assay: qHTS for Inhibitors of the Aldehyde Dehydrogenase Family (ALDH2) Primary screen (AID 2061308); also: nearly all actives have a fitted effect of over 55% in size; also: potency is read from the fitted curve at half-maximal effect
[5] = target: Retinaldehyde dehydrogenase 3 (Homo sapiens) (UniProt P47895); assay: qHTS for Inhibitors of the Aldehyde Dehydrogenase Family (ALDH1A3) Confirmatory screens (AID 2061311); also: nearly all actives have a fitted effect of over 60% in size; also: potency is read from the fitted curve at half-maximal effect
[6] = target: Retinal dehydrogenase 2 (Homo sapiens) (UniProt O94788); assay: qHTS for Inhibitors of the Aldehyde Dehydrogenase Family (ALDH1A2) Confirmation screens (AID 2061314); also: nearly all actives have a fitted effect of over 65% in size; also: potency is read from the fitted curve at half-maximal effect
[7] = target: Retinaldehyde dehydrogenase 3 (Homo sapiens) (UniProt P47895); assay: qHTS for Inhibitors of the Aldehyde Dehydrogenase Family (ALDH1A3) Primary screen (AID 2061315);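 also: plate controls were DMSO vehicle for no effect and reference inhibitor for full effect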
[8] = target: Aldehyde dehydrogenase 1A1 (Homo sapiens) (UniProt P00352); assay: qHTS for Inhibitors of the Aldehyde Dehydrogenase Family (ALDH1A1) Confirmatory screens (AID 2061316); also: nearly all actives have a fitted effect of over 65% in size; also: potency is read from the fitted curve at half-maximal effect
[9] = target: Retinaldehyde dehydrogenase 3 (Homo sapiens) (UniProt P47895); assay: qHTS for Inhibitors of the Aldehyde Dehydrogenase Family (ALDH1A3) Validation screen (AID 2061312); also: % is scaled to controls: 0 for no effect and ±100 for the full control effect; nearly all actives have a fitted effect of over 45% in size
[10] = BET inhibitor-based combinations targeting novel dependencies in MECOM-rearranged (r) AML: SET-2 cell line (AID 2202231); settings: SET-2 AML cells viability, CellTiter-Glo luminescence, 48 h; viability: stronger effect = lower value, series mostly up to about 46 µM;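 also: plate controls were DMSO treated cells for no effect and wells without cells for full effect; nearly all actives have a fitted effect of over 35% in size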
Procedure, shortened: (§1)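 Luminescent ATP readout (CellTiter-Glo) after 48 hr drug exposure gives viability. Curves span 11 concentrations and are normalized to DMSO and empty wells. Activity is reported as area under the curve and its Z-transform within each cell line.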

[11] = BET inhibitor-based combinations targeting novel dependencies in MECOM-rearranged (r) AML: OCI-AML3 cell line (AID 2202232); settings: Potency: OCI-AML3 viability;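 also: series mostly up to about 46 µM; plate controls were DMSO vehicle wells for no effect and wells without cells for full effect; nearly all actives have a fitted effect of over 35% in size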
Procedure, shortened: as §1

[12] = BET inhibitor-based combinations targeting novel dependencies in MECOM-rearranged (r) AML: MV-4-11 cell line (AID 2202233);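 also: plate controls were DMSO for no effect and blank wells for full effect; nearly all actives have a fitted effect of over 45% in size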
Procedure, shortened: (§2)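 Luminescent ATP readout (CellTiter-Glo, 15 min at room temperature) after 48 hr drug exposure gave viability. Dose-response curves, normalized to DMSO and empty-well controls, were summarized as area under the curve and its mean-centred Z-score.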

[13] = BET inhibitor-based combinations targeting novel dependencies in MECOM-rearranged (r) AML: HNT-34 cell line (AID 2202234);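 also: plate controls were vehicle wells for no effect and cell-free wells for full effect; nearly all actives have a fitted effect of over 35% in size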
Procedure, shortened: as §2

[14] = BET inhibitor-based combinations targeting novel dependencies in MECOM-rearranged (r) AML: AML-191 cell line (AID 2202236;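 also: plate controls were vehicle wells for no effect and wells without cells for full effect; nearly all actives have a fitted effect of over 35% in size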)
Procedure, shortened: as §1

[15] = BET inhibitor-based combinations targeting novel dependencies in MECOM-rearranged (r) AML: AML-194 cell line (AID 2202237;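 also: plate controls were vehicle wells for no effect and wells without cells for full effect; nearly all actives have a fitted effect of over 40% in size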)
Procedure, shortened: as §1

O=C(O)c1n[nH]c2c1C[C@H]1C[C@@H]21
inactive: activation [1] -8.11% | Potency [2] | Potency [3] | Potency [4] | Potency [5] | Potency [6] | Potency [7] | Potency [8]

C[S+](CC[C@H](N)C(=O)[O-])C[C@H]1O[C@@H](n2cnc3c(N)ncnc32)[C@H](O)[C@@H]1O (stereo not given in full)
inactive: activation [1] 12.3% | Potency [2] | Potency [3] | Potency [4] | Potency [5] | Potency [6] | Potency [7] | Potency [8]

N#Cc1ccc(O[C@@H]2c3ccccc3C[C@H]2N2CCC[C@@H](N)C2)c(Cl)c1
active: Potency [1] 30.1 µM
inactive: Potency [2] | Potency [3] | Potency [4] | Potency [5] | Potency [6] | Potency [7]

O=C(O)c1ccc(N2C(=O)/C(=C/c3ccc(-c4ccc([N+](=O)[O-])cc4)o3)C=C2c2ccccc2)cc1
active: Potency [2] 1.59 µM | Potency [3] 11.3 µM | Potency [4] 3.98 µM | Potency [5] 20.1 µM | Potency [6] 5.65 µM | Potency [8] 3.18 µM
inactive: activation [1] 24.3%

CCC(=O)c1cc(-c2ccc(Cl)cc2)n(-c2ccc(S(N)(=O)=O)cc2)c1C
inactive: activation [1] 0.955% | Potency [2] | Potency [3] | Potency [4] | Potency [5] | Potency [9] | Potency [7] | Potency [8]

N#Cc1ccc(C(=O)N2CCC3(CC2)N=C(N)c2c(F)ccc(F)c2N3)cn1
inactive: activation [1] 6.21% | Potency [2] | Potency [3] | Potency [4] | Potency [5] | Potency [9] | Potency [6] | Potency [7] | Potency [8]

CC(C)c1c(-c2cnn(C(C)(C)C)c2)nc2c(C#N)c[nH]n2c1=O
inactive: activation [1] 11.2% | Potency [2] | Potency [3] | Potency [4] | Potency [5] | Potency [7] | Potency [8]

CC1(C)SCCN(S(=O)(=O)c2ccc(Oc3ccncc3)cc2)[C@H]1C(=O)NO
inactive: activation [1] 20.3% | Potency [2] | Potency [3] | Potency [4] | Potency [6]

O=C(OCC1=C[C@@H](O)[C@@H]2C=CO[C@@H](O[C@@H]3O[C@H](CO)[C@@H](O)[C@H](O)[C@H]3O)[C@H]12)c1ccc(O)cc1
inactive: activation [1] 3.57% | Potency [2] | Potency [3] | Potency [4] | Potency [6] | Potency [7]

C/C(=N\N=C(N)N)c1cc(NC(=O)CCCCCCCCC(=O)Nc2cc(/C(C)=N/N=C(N)N)cc(/C(C)=N/N=C(N)N)c2)cc(/C(C)=N/N=C(N)N)c1
inactive: Potency [2] | Potency [3] | Potency [4] | Potency [5] | Potency [7] | Potency [8]
active: Potency [1] 26.9 µM

COC(=O)N1CC2(CC2)C[C@H](C(=O)NO)[C@H]1C(=O)N1CCN(c2ccccc2)CC1
inactive: activation [1] 12.6% | Potency [2] | Potency [3] | Potency [4] | Potency [5] | Potency [6] | Potency [8] | viability [10] 112% | Potency [11] | Potency [12] | Potency [13] | Potency [14] | Potency [15]

Source: PubChem BioAssay (NCATS)
